# Counter-ions that a name gives are not always drawn. ± gives the standard deviation of the averaged measurements.
# Experiments:
# [1] = test system: Saccharomyces cerevisiae BY4741 SeMeCo community; assay: mean cell size (pixel area) (pixels); higher = larger cells; conditions: 10 µM; 24 h; SM minimal medium
# In short: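 Yeast cells were fixed with paraformaldehyde, imaged by automated confocal microscopy and analysed in Harmony to obtain mean cell pixel area per well. They came from a four-plasmid fluorescent Saccharomyces cerevisiae BY4741 community, each plasmid complementing one auxotrophy and carrying a fluorescent marker. Before imaging, 70 µl of culture at OD600 = 0.3 was incubated for 24 h in SM medium in 384-well plates predosed acoustically with drug (final 10 µM). Values are means of 3 replicates. Same SeMeCo high-content imaging drug screen: Selleck FDA-approved drugs at 10 µM, 24 h in SM medium, 384-well plates, 3 replicates.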
# [2] = test system: Saccharomyces cerevisiae BY4741 SeMeCo community; assay: z-score of prototroph abundance vs DMSO median; higher = larger share of this subpopulation than in DMSO controls; conditions: 10 µM; 24 h; SM minimal medium; subpopulation (auxotrophy): Prototroph
# In short: (§1)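 Four plasmids, each restoring a single auxotrophy and encoding a distinct fluorescent protein, were carried by a Saccharomyces cerevisiae BY4741 community. After overnight growth to OD600 1.0 and dilution to 0.3, 70 µl per well was grown for 24 h in minimal SM medium on 384-well plates acoustically predosed with library drugs at 10 µM final. Following paraformaldehyde fixation, automated confocal microscopy was used, with single-auxotroph fluorescent strains defining thresholds and autofluorescence correction. Subpopulation abundance was then scored as a z-score against the vehicle-well median.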
# [3] = test system: Saccharomyces cerevisiae BY4741 SeMeCo community; assay: z-score of subpopulation abundance vs DMSO median, subpopulation auxotrophic for M; higher = larger share of this subpopulation than in DMSO controls; conditions: 10 µM; 24 h; SM minimal medium; subpopulation (auxotrophy): M
# In short: as §1
# [4] = test system: Saccharomyces cerevisiae BY4741 SeMeCo community; assay: z-score of subpopulation abundance vs DMSO median, subpopulation auxotrophic for L; higher = larger share of this subpopulation than in DMSO controls; conditions: 10 µM; 24 h; SM minimal medium; subpopulation (auxotrophy): L
# In short: as §1
# [5] = test system: Saccharomyces cerevisiae BY4741 SeMeCo community; assay: z-score of subpopulation abundance vs DMSO median, subpopulation auxotrophic for U; higher = larger share of this subpopulation than in DMSO controls; conditions: 10 µM; 24 h; SM minimal medium; subpopulation (auxotrophy): U
# In short: as §1
# [6] = test system: Saccharomyces cerevisiae BY4741 SeMeCo community; assay: z-score of subpopulation abundance vs DMSO median, subpopulation auxotrophic for H; higher = larger share of this subpopulation than in DMSO controls; conditions: 10 µM; 24 h; SM minimal medium; subpopulation (auxotrophy): H
# In short: as §1
# [7] = test system: Saccharomyces cerevisiae BY4741 SeMeCo community; assay: z-score of subpopulation abundance vs DMSO median, subpopulation auxotrophic for LU; higher = larger share of this subpopulation than in DMSO controls; conditions: 10 µM; 24 h; SM minimal medium; subpopulation (auxotrophy): LU
# In short: as §1
# [8] = test system: Saccharomyces cerevisiae BY4741 SeMeCo community; assay: z-score of subpopulation abundance vs DMSO median, subpopulation auxotrophic for LM; higher = larger share of this subpopulation than in DMSO controls; conditions: 10 µM; 24 h; SM minimal medium; subpopulation (auxotrophy): LM
# In short: as §1
# [9] = test system: Saccharomyces cerevisiae BY4741 SeMeCo community; assay: z-score of subpopulation abundance vs DMSO median, subpopulation auxotrophic for HU; higher = larger share of this subpopulation than in DMSO controls; conditions: 10 µM; 24 h; SM minimal medium; subpopulation (auxotrophy): HU
# In short: as §1
# [10] = test system: Saccharomyces cerevisiae BY4741 SeMeCo community; assay: z-score of subpopulation abundance vs DMSO median, subpopulation auxotrophic for UM; higher = larger share of this subpopulation than in DMSO controls; conditions: 10 µM; 24 h; SM minimal medium; subpopulation (auxotrophy): UM
# In short: as §1
# [11] = test system: Saccharomyces cerevisiae BY4741 SeMeCo community; assay: z-score of subpopulation abundance vs DMSO median, subpopulation auxotrophic for HLU; higher = larger share of this subpopulation than in DMSO controls; conditions: 10 µM; 24 h; SM minimal medium; subpopulation (auxotrophy): HLU
# In short: as §1
# [12] = test system: Saccharomyces cerevisiae BY4741 SeMeCo community; assay: z-score of subpopulation abundance vs DMSO median, subpopulation auxotrophic for HLM; higher = larger share of this subpopulation than in DMSO controls; conditions: 10 µM; 24 h; SM minimal medium; subpopulation (auxotrophy): HLM
# In short: as §1
# [13] = test system: Saccharomyces cerevisiae BY4741 SeMeCo community; assay: z-score of subpopulation abundance vs DMSO median, subpopulation auxotrophic for HUM; higher = larger share of this subpopulation than in DMSO controls; conditions: 10 µM; 24 h; SM minimal medium; subpopulation (auxotrophy): HUM
# In short: as §1
# [14] = test system: Saccharomyces cerevisiae BY4741 SeMeCo community; assay: z-score of subpopulation abundance vs DMSO median, subpopulation auxotrophic for LUM; higher = larger share of this subpopulation than in DMSO controls; conditions: 10 µM; 24 h; SM minimal medium; subpopulation (auxotrophy): LUM
# In short: as §1
# [15] = test system: Saccharomyces cerevisiae BY4741 SeMeCo community; assay: z-score of subpopulation abundance vs DMSO median, subpopulation auxotrophic for HLUM; higher = larger share of this subpopulation than in DMSO controls; conditions: 10 µM; 24 h; SM minimal medium; subpopulation (auxotrophy): HLUM
# In short: as §1
# [16] = test system: Saccharomyces cerevisiae BY4741 SeMeCo community; assay: z-score of subpopulation abundance vs DMSO median, subpopulation auxotrophic for HL; higher = larger share of this subpopulation than in DMSO controls; conditions: 10 µM; 24 h; SM minimal medium; subpopulation (auxotrophy): HL
# In short: as §1
# [17] = test system: Saccharomyces cerevisiae BY4741 SeMeCo community; assay: z-score of subpopulation abundance vs DMSO median, subpopulation auxotrophic for HM; higher = larger share of this subpopulation than in DMSO controls; conditions: 10 µM; 24 h; SM minimal medium; subpopulation (auxotrophy): HM
# In short: as §1
SMILES,mean cell size [1],z-score of prototroph abundance [2],z-score of subpopulation abundance [3],z-score of subpopulation abundance [4],z-score of subpopulation abundance [5],z-score of subpopulation abundance [6],z-score of subpopulation abundance [7],z-score of subpopulation abundance [8],z-score of subpopulation abundance [9],z-score of subpopulation abundance [10],z-score of subpopulation abundance [11],z-score of subpopulation abundance [12],z-score of subpopulation abundance [13],z-score of subpopulation abundance [14],z-score of subpopulation abundance [15],z-score of subpopulation abundance [16],z-score of subpopulation abundance [17]
Cc1c(Cl)cccc1Nc1ccccc1C(=O)O [Tolfenamic Acid],12.7 ± 0.24,1.21,-0.25,-2.08,0.15,-1.01,-1.24,-1.47,-0.34,-0.9,-1.46,-0.79,-0.87,-1.95,-1.09,–,–
Nc1nc2ccc(OC(F)(F)F)cc2s1 [Riluzole],12.6 ± 0.14,0.62,-0.49,0.43,-0.8,-0.43,0.41,0.35,-1.39,-0.42,-0.57,0.67,-0.82,–,0.8,-0.55,–
C[C@@H](NCCCc1cccc(C(F)(F)F)c1)c1cccc2ccccc12 [Cinacalcet HCl],12.17 ± 0.037,-0.37,0.31,2.8,-1.21,0.26,0.1,3.33,-1.71,-0.3,-0.17,0.67,-0.21,2.57,1.57,1.05,–
O=C(O)c1cn(C2CC2)c2cc(N3CCNCC3)c(F)cc2c1=O [Ciprofloxacin hydrochloride hydrate],12.4 ± 0.27,–,0.57,-0.22,0.96,-0.88,0.43,-0.37,–,0.65,0.36,0.11,0.96,0.41,–,-0.26,0.16
O=C(Nc1cccc(C2=NCCN2)c1)Nc1cccc(C2=NCCN2)c1 [Imidocarb dipropionate],12.1 ± 0.27,0.72,-1.19,-0.04,0.07,–,0.44,-0.28,0.05,-0.26,0.17,-0.49,-0.49,–,0.13,-0.57,–
CC(=O)Oc1ccc(C(=C2CCCCC2)c2ccc(OC(C)=O)cc2)cc1 [Cyclofenil],12.3 ± 0.17,0.79,-1.19,-0.27,0.16,–,-0.48,-1.03,-0.3,-0.03,-0.23,0.41,-0.46,-0.06,-0.2,0.25,–
Cc1cc(-n2c(=O)[nH]c(=O)n(C)c2=O)ccc1Oc1ccc(SC(F)(F)F)cc1 [Toltrazuril],12.53 ± 0.12,0.02,-0.11,-0.15,–,–,-0.65,-0.18,0.29,-0.14,0,-0.31,-0.45,–,–,0.24,0.1
N[C@@H]1CCCCN(c2c(F)cc3c(=O)c(C(=O)O)cn(C4CC4)c3c2Cl)C1 [Besifloxacin HCl],12 ± 0.16,-0.33,-0.11,0.15,–,0.1,0.95,0.38,0.44,-0.28,0.25,0.44,-0.3,-0.19,0.22,–,–
C#C[C@]1(O)CC[C@H]2[C@@H]3CCC4=CCCC[C@@H]4[C@H]3C(=C)C[C@@]21CC [Desogestrel],12.3 ± 0.29,–,-0.11,-0.12,-0.38,–,0.22,-0.94,–,-1.41,0.73,-0.87,-0.05,-0.72,–,0.58,-0.05
Cc1ccsc1/C=C/C1=NCCCN1C [Morantel tartrate],12.28 ± 0.098,–,0.85,-1.36,–,-1.74,0.13,-0.48,–,0.1,-0.25,-0.2,-0.08,-0.24,–,-0.87,-0.19
Cn1nnnc1SCC1=C(C(=O)O)N2C(=O)[C@@H](NC(=O)[C@H](OC=O)c3ccccc3)[C@H]2SC1 [Cefamandole nafate],12.6 ± 0.23,-0.92,0.49,0.3,0.1,0.14,-1.46,0.72,0.51,2.08,0.38,-0.57,-0.54,0.16,0.78,0.65,–
OCCN1CCN(CC/C=C2/c3ccccc3Sc3ccc(C(F)(F)F)cc32)CC1 [Flupenthixol dihydrochloride],12.24 ± 0.076,-0.24,-0.29,1.34,-0.72,–,0.47,0.75,0.56,-0.35,0.47,0.33,-0.33,0.65,-0.47,–,–
COc1cc(N)c(Cl)cc1C(=O)NC1CCN(CCCOc2ccc(F)cc2)CC1OC (stereo not given) [Cisapride],12 ± 0.14,1.03,-1.29,0.11,-0.14,–,-0.54,-0.7,-0.01,-0.35,0.37,-0.82,-0.94,–,-0.17,-0.95,–
CC1CCc2cc(F)cc3c(=O)c(C(=O)O)cn1c23 (stereo not given) [Flumequine],12.3 ± 0.18,1.18,-1.12,-0.69,0.29,–,-0.58,-1.29,0.37,-1.16,0.18,-0.73,-0.88,–,–,-0.81,-1.42

# Reference: the supplement of paper PMC8975748
